Source: PubChem
The list is not random: actives were taken first. Their share in the collection is about 19%.
DT40 TDP1 CPT = growth inhibition of DT40 Tdp1-/-;hTDP1 cells with camptothecin (screen for TDP1 inhibitors) | chicken DT40 Tdp1-/-;hTDP1 cells + 20 nM CPT, ATP luminescence, 48 h | Potency, µM (top dose mostly 46.2 µM), without a hit: top-dose activity change, negative = growth inhibition, hits mostly inhibitors | 420,000 compounds, 12% hits | AID 686979; also: nearly all actives have a fitted effect of over 55% in size
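Chicken DT40 Tdp1-/- cells complemented with human TDP1, 400 cells/well, exposed to compounds plus 20 nM camptothecin for at least 48 h at 37 C; viability read as ATP content by CellTiter-Glo luminescence.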
DT40 TDP1 no CPT = qHTS for Inhibitors of human tyrosyl-DNA phosphodiesterase 1 (TDP1): qHTS in cells in absence of CPT; DT40 Tdp1-/- hTDP1 cells, no CPT, ATP luminescence, 48 h; Potency, µM (doses to about 46.2 µM), without a hit: top-dose activity change, negative = growth inhibition, hits mostly inhibitors; 420,000 compounds, 15% hits; also: nearly all actives have a fitted effect of over 55% in size
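Luminescent ATP content (CellTiter-Glo) served as the growth readout. Knockout chicken DT40 cells expressing human TDP1 were exposed to compounds without camptothecin for a minimum 48 hr at 37 °C.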
KB-V1 cytotox = kills drug-selected multidrug resistant KB-V1 cells; KB-V1 MDR cells viability, CellTiter-Glo, 72 h; Potency, µM (doses to about 46.1 µM), actives largely listed as cytotoxic; 400,000 compounds, 3.4% hits; AID 1347076; also: nearly all actives have a fitted effect of over 60% in size
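KB-V1 cells (P-gp-expressing MDR subline of KB-3-1) in phenol-red-free DMEM with 10% FBS were exposed to library compounds over a concentration series for 72 h at 37 degrees C. Viability read by CellTiter-Glo luminescence; concentration-effect curves fitted after normalization.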
KB-3-1 cytotox = kills parental KB-3-1 adenocarcinoma cells | KB-3-1 viability, CellTiter-Glo ATP luminescence, 72 h | 400,000 compounds, 1.4% hits | Potency, µM (series often up to 46.1 µM), actives largely listed as cytotoxic | AID 1347075; also: nearly all actives have a fitted effect of over 60% in size
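Luminescent ATP read-out (CellTiter-Glo) measures survival of drug-naive KB-3-1 cells after 72 h compound exposure at 37 °C. Titration series was screened from lowest to highest concentration, with DMSO vehicle plates as background controls.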
HT1080 IDH1KD tx = toxicity to HT-1080 IDH1 knockdown cells (counter line); Potency, µM (top dose mostly 46.1 µM), for the others: top-dose activity, negative = toxicity, most hits filed as cytotoxic; 360,000 compounds, 2% hits; HT-1080 IDH1 knockdown viability, ATP luminescence, 48 h; AID 686971;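 also: 0% = DMSO wells and -100% = cell-free medium wells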
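CellTiter-Glo luminescence after 48 h compound exposure at 37 degrees C of IDH1-knockdown HT-1080 cells in 5% FBS RPMI. %Activity scaled between DMSO wells and cell-free media wells, with curves fitted and assigned curve classes.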
HT1080-NT tox = kills 2HG-producing HT-1080-NT fibrosarcoma cells; HT-1080-NT fibrosarcoma viability, CellTiter-Glo ATP luminescence, 48 h; Potency, µM (doses to about 46.1 µM), without a hit: top-dose activity, negative = less viability, hits mostly cytotoxic; 360,000 compounds, 1.6% hits; AID 686970;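 also: NT is the 2HG producing partner of a matched IDH1 knockdown line; 0% = DMSO-treated cells and -100% = media-only wells without cells; nearly all actives have a fitted effect of over 55% in size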
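Viability by CellTiter-Glo luminescence after 48 h compound exposure at 37C of HT-1080-NT cells (750/well, RPMI, 5% FBS). % activity scaled between DMSO wells and medium-only wells, then curve-fitted and categorized by curve class.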
* marks the source's active call; other numbers are inactive results; i = inactive; ? = inconclusive; . = not tested or not shown; [ ] = remark or other dose. Calls follow the shape of the dose curve; as a rule, active = well fitted curve in the direction sought with a large enough effect; inconclusive = small, poorly fitted or top-dose-only effect, or another doubt; inactive = no such curve, though single readings can be large; an effect the other way counts as inactive or inconclusive. Unless noted, % is scaled to controls: 0 for no effect and ±100 for the full control effect; potency is read from the fitted curve at half-maximal effect.

SMILES | DT40 TDP1 CPT | DT40 TDP1 no CPT | KB-V1 cytotox | KB-3-1 cytotox | HT1080 IDH1KD tx | HT1080-NT tox
Cc1nc2sc3c(c2c(=O)[nH]1)CCC3 | ? | 12.3% | i | i | 7.6% | 6.6%
N#Cc1ccc(CN2CCN(C(=O)c3cc(C4CC4)nn3-c3ccccc3)CC2)cc1 | 23.1µM* | 20.6µM* | i | i | -0.2% | -4.2%
CC(=O)Nc1ccc(Nc2nc(-c3sc(C)nc3C)cs2)cc1 | 16.4µM* | ? | i | i | -5.6% | -15.9%
Cc1ccc(N2CC(C(=O)Nc3nc4ccc(S(C)(=O)=O)cc4s3)CC2=O)cc1 (stereo not given) | -13.7% | 13.7% | 6.51µM* | ? | -8.8% | -0.2%
O=C1c2oc3ccccc3c(=O)c2C(c2cccc(Br)c2)N1c1ccccn1 (stereo not given) | ? | 16.4µM* | i | i | . | .
CCN1C(=O)/C(=C2\C=Cc3ccccc3N2CC)SC1=S | 14.6µM* | 18.4µM* | i | i | 4.3% | 5.4%
CCc1ccc(OCC(=O)N/N=C/c2cc([N+](=O)[O-])ccc2N2CCCCCC2)cc1 | ? | ? | i | i | 4.1% | 6.8%
Cc1cc(C)nc(N2CCC(C(=O)NCCc3ccc(Cl)cc3)CC2)n1 | 13µM* | ? | i | i | 2.7% | 15.3%
CCN(CC(=O)Nc1ccc(OC)cc1)C(=O)c1oc2c(Cl)cccc2c1C | 2.0% | -20.9% | i | i | -16.8% | -25.8%
OC1(c2cccnc2)CCN(Cc2ccc3c(c2)CN(Cc2cc4ccccc4s2)CCO3)CC1 | -1.7%[9.04 µM] | 16.4µM* | . | . | . | .
Cc1cccc(C(=O)OC2CCOC2=O)c1O (stereo not given) | -6.2% | 0.9% | i | i | 2.3% | 3.1%
COc1ccc(C2CCc3cc(OC)c(OC)cc3C2NC=O)cc1OC (stereo not given) | -15.4% | ? | i | i | 5.8% | -4.5%
COc1ccc(OC)c(/C=C/c2sc3ccccc3[n+]2C)c1 | ? | ? | i | ? | . | .
COCCNC(=O)c1ccc(CS(=O)(=O)c2ccccc2)o1 | 18.4µM* | 16.4µM* | i | i | 1.7% | -0.2%
CCOc1ccc(NCc2nc3ccccc3n2CCOc2ccc(C)cc2)cc1 | 6.51µM* | 8.2µM* | ? | ? | . | .
COc1cccc(-c2nc(CS(=O)(=O)CC(=O)Nc3cccc(C)c3C)c(C)o2)c1 | ? | ? | i | i | -0.1% | -21.9%
CCc1cccc(NC(=O)C2CCN(S(=O)(=O)c3ccc4c(c3)CC(C)N4C(C)=O)CC2)c1 (stereo not given) | 16.4µM* | 20.6µM* | ? | i | -3.9% | -7.2%
COC(=O)c1sc(N2C(=O)c3oc4ccc(F)cc4c(=O)c3C2c2ccc(C)cc2)nc1C (stereo not given) | 1.7% | ? | ? | ? | . | .
COc1cc(=O)n2c(c1C(=O)NCc1nonc1C)CCN(C(=O)c1cccc(C)c1C)CC2 | 3.8% | -22.7% | . | . | . | .
Cc1cc(=O)n2c3ccccc3n(CC(O)CN3CCN(Cc4ccccc4)CC3)c2c1C#N (stereo not given) | 11.6µM* | 11.6µM* | i | i | -0.6% | 10.0%
COCCn1c(=O)c(-c2ccc(F)cc2)nc2cnc(Oc3cccc(Cl)c3)nc21 | 11.1% | -2.2% | . | . | . | .
COC(=O)C1=C(COc2ccccc2)NC(=O)NC1c1ccc2ccccc2c1 (stereo not given) | ? | 23.1µM* | i | i | ? | ?
CC(=O)c1c(N2CCN(Cc3ccc4c(c3)OCO4)CC2)nc(=S)n(-c2ccccc2)c1C | ? | 18.4µM* | i | i | 5.1% | -2.3%
Cc1csc(=O)n1CCC(=O)OCC(=O)NCc1ccccc1 | 8.0% | -5.5% | i | i | -2.1% | 2.2%
